Screening results deposited in PubChem by National Center for Advancing Translational Sciences (NCATS).
Sampled rows, rich in hits. Any-hit rate of the full collection: about 15%.
TDP1 cell noCPT: qHTS for Inhibitors of human tyrosyl-DNA phosphodiesterase 1 (TDP1): qHTS in cells in absence of CPT | AID 686978, 2013 | actives 15% (n = 420,000) | DT40 Tdp1-/- hTDP1 cells, no CPT, ATP luminescence, 48 h | Potency, µM (doses to about 46.2 µM), for the others: top-dose activity change, negative = growth inhibition, hits mostly inhibitors; further: nearly all actives have a fitted effect of over 55% in size
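Stably hTDP1-transfected Tdp1-null chicken DT40 cells were treated with library compounds minus camptothecin and grown for at least 48 hr at 37 °C, after which cellular ATP was quantified by luminescence.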
RORgamma inh: ROR gamma (mouse) transcription inhibition | Drosophila S2 Gal4-RORgamma UAS-luciferase reporter, 20 h | P51450 | Potency, µM (highest dose often 53.6 µM), inactives show at the top dose activity change, negative = inhibition, actives largely listed as inhibitors | actives 5.4% (n = 310,000); further: nearly all actives have a fitted effect of over 60% in size
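Using a luciferase readout, inhibitors were identified by reduced reporter activity in Drosophila cells coexpressing a copper-inducible Gal4–ROR gamma fusion and UAS-driven Photinus luciferase, incubated 20 hr after 700 uM copper sulfate.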
ELG1 repair inh: ELG1-dependent DNA repair inhibition; Potency, µM (highest dose often 46.1 µM), inactives show at the highest dose activity change, negative = inhibition, usual class: inhibitors; actives 2.3% (n = 330,000); HEK293T ELG1-luciferase reporter, luminescence, 16 h; DNA damage induced by 5-fluorouridine; further: nearly all actives have a fitted effect of over 55% in size
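Overnight (16 hr) co-exposure of 2,000 cells/well to 5-fluorouridine and compound at 37 °C preceded detection. Luciferase was quantified via ONE-Glo luminescence; loss of signal denotes inhibition.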
VP16 counter: inhibits Gal4-VP16 luciferase reporter, ROR gamma counter-screen. Drosophila S2 Gal4-VP16 UAS-luciferase, luminescence, 20 h. Potency, µM (top dose mostly 53.6 µM), for the others: top-dose activity, negative = inhibition, usual class: inhibitors. actives 3.5% (n = 310,000);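 further: Gal4-VP16 expression switched on by copper sulfate through the metallothionein promoter; nearly all actives have a fitted effect of over 50% in size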
TDP1 cell CPT: growth inhibition of DT40 Tdp1-/-;hTDP1 cells with camptothecin (screen for TDP1 inhibitors). AID 686979. chicken DT40 Tdp1-/-;hTDP1 cells + 20 nM CPT, ATP luminescence, 48 h. actives 12% (n = 420,000). Potency, µM (doses to about 46.2 µM), for inactives: at the highest dose activity change, negative = growth inhibition, usual class: inhibitors; further: nearly all actives have a fitted effect of over 55% in size
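Cell growth measured by CellTiter-Glo luminescence after a minimum 48 h, 37 C compound exposure with 20 nM CPT in Tdp1-knockout DT40 cells stably expressing hTDP1, seeded 400/well; qHTS titration format.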
ALOX12 inh: blocks human arachidonate 12S-lipoxygenase; P18054; purified 12hLO, xylenol orange hydroperoxide absorbance; Potency, µM (doses to about 108 µM), for the others: at the highest dose activity change, negative = inhibition, usual class: inhibitors; actives 1.1% (n = 580,000)
Target sequence (P18054 whole entry, looked up): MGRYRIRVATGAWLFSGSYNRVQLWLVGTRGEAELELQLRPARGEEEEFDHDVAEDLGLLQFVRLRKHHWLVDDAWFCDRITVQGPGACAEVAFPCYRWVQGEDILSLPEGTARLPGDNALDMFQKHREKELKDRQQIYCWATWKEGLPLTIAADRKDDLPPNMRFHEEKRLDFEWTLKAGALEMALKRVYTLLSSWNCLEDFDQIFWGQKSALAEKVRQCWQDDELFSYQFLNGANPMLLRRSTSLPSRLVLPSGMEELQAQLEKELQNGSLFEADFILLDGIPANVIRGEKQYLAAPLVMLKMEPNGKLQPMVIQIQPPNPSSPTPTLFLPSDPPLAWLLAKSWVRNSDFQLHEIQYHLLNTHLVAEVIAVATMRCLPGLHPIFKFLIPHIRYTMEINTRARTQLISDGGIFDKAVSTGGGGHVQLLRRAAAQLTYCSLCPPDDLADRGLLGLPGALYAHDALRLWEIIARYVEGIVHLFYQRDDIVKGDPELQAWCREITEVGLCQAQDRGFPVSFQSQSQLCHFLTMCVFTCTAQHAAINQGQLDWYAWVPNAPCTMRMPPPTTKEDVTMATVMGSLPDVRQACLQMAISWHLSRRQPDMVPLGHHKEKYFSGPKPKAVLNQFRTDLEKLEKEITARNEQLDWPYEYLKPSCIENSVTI
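Purified human 12hLO (150 nM final) in 25 mM Hepes, 0.01% Triton X-100, pH 7.0 was preincubated 15 min at room temperature with compound. Then 40 uM arachidonic acid was added, 30 min. Hydroperoxide was read by Fe-XO absorbance ratio 573/405 nm.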
An asterisk follows results filed as active; ? = inconclusive; . = not tested or not shown; [ ] = dose if it differs, or a comment. The call rests on the fitted dose curve; in most records, active means well fitted curve in the direction sought with a large enough effect; inconclusive means small, poorly fitted or top-dose-only effect, or another doubt; inactive means no such curve, though single readings can be large; an effect the other way counts as inactive or inconclusive. On the % scale 0 is the no-effect control and ±100 the full control effect; potency means the concentration at half of the fitted maximal effect.

SMILES | TDP1 cell noCPT | RORgamma inh | ELG1 repair inh | VP16 counter | TDP1 cell CPT | ALOX12 inh
Cc1noc(C)c1S(=O)(=O)N(CC(=O)NCCc1ccc(Cl)cc1)c1ccc(C(C)C)cc1 | ? | . | . | . | ? | -10%
Cc1nc2ncccn2c1-c1csc(Nc2ccc(S(N)(=O)=O)cc2)n1 | 5% | 10% | ? | -5% | 37% | -12%
CCOC(=O)C1=C(C)N=c2s/c(=C/c3ccco3)c(=O)n2C1c1cccc(OC)c1 (configuration not stated) | 23µM* | -26% | ? | 2% | ? | .
Cc1cc(NC(=O)CCCN2C(=O)/C(=C\c3cccs3)SC2=S)no1 | -4% | -44% | 28% | 13µM* | 10% | -2%
Cc1cc(C(F)(F)F)nn1CC(=O)NNC(=S)NCC(C)C | -7% | 7.1µM* | 4% | -20% | -17% | 16%
COc1ccc(-c2cnc3n2CCCCC3)cc1 | 23µM* | ? | 0% | -3% | ? | 278%
C[C@@]12C(=O)NCC(=O)N1[C@@H]1c3cc(Br)ccc3OC[C@@H]1[C@@H]2c1ccccc1 | -23% | . | ? | . | 10% | -7%
Cc1ccc(C(=O)N2CCC(C(=O)c3ccc(F)cc3)CC2)cc1 | ? | . | . | . | ? | -2%
Cc1nn(Cc2ccc(C(=O)NN)o2)c(C)c1Cl | -20% | 7% | ? | 4% | -12% | 0%
Cc1nn(-c2nc3ccccc3[nH]2)c(N)c1-c1ccc(Cl)cc1 | 16µM* | 1.3µM* | ? | 3.2µM* | ? | 0%
COc1ccc(OC)c(CNc2ncnc3c2nc2n3CCCC2)c1 | ? | . | . | . | 13µM* | -13%
O=C(CSc1nnc(-c2ccccc2)o1)NC1CCS(=O)(=O)C1 (configuration not stated) | -9% | -30% | 12% | 2% | 20% | -7%
Cc1ccc(S(=O)(=O)N2CCN(c3cc4c(cc3[N+](=O)[O-])n(C)c(=O)n4C)CC2)cc1 | 16µM* | 2% | 7.3µM* | -3% | ? | 4%
CN(CCc1ccccc1)C(=O)c1ccc(NC(=O)Cc2cccc(NC(=O)C3CCN(C(=O)C4CCC4)CC3)c2)cc1 | 21µM* | . | . | . | 16µM* | 36%
Cc1ccc(C)c(NC(=O)Cn2c(=O)n(Cc3cccs3)c(=O)c3cccnc32)c1 | 13µM* | . | . | . | 18µM* | ?
CCC(=O)Nc1ccccc1-c1nc2ccccc2n(C(C)C(=O)Nc2ccc(OC)cc2)c1=O (configuration not stated) | 15µM* | . | . | . | ? | -27%
CCCCn1cc(S(=O)(=O)c2ccc(C)c(C)c2)c(=O)c2cc(F)c(N3CCCC(C)C3)cc21 (configuration not stated) | ? | . | . | . | ? | 4%
COCCn1cnc2c1c(=O)n(CC(=O)Nc1ccc3c(c1)OCCO3)c(=O)n2CC(C)C | . | . | . | . | . | 4%
CCOc1ccc(CCNC(=O)c2nn(-c3ccc(OC)c(Cl)c3)c(=O)c3c2c2ccccc2n3C)cc1OCC | ? | . | . | . | -22% | -20%
CCN(CC)CCN(C(=O)CCS(=O)(=O)c1ccccc1)c1nc2cc3c(cc2s1)OCO3 | 12µM* | ? | -2% | ? | 8.2µM* | 0%
Fc1ccc(NC(=S)Nc2ccc3nccnc3c2)cc1 | 18µM* | -13% | -17% | 30% | 16µM* | ?
O=C(c1cc(-c2ccncc2)nc2ccc(Br)cc12)N1CCN(c2ccccn2)CC1 | 12µM* | 16% | . | -8% | ? | 0%
CCN(CC(=O)NC(N)=O)Cc1ccccc1C | . | . | . | . | . | -3%
COc1ccc(/C=C/c2cccc[n+]2C)c(O)c1 | 18µM* | -14% | -15% | -9% | ? | ?
NC(=S)N1OC[C@@H]2COc3ccc4ccccc4c3[C@@H]21 | 18µM* | ? | 12µM* | 4% | 18µM* | -12%
SMILES | TDP1 cell noCPT | RORgamma inh | ELG1 repair inh | VP16 counter | TDP1 cell CPT | ALOX12 inh
Cc1cc(NC(=O)/C=C/c2cccc(Cl)c2)n(-c2nc3ccccc3[nH]2)n1 | 12µM* | ? | ? | ? | -92% | -1%
COc1ccccc1-c1nnc(SCC(=O)N(C2CCCCC2)C2CCCCC2)n1N | . | . | . | . | . | 5%
O=C(NNC(=O)c1cc(Br)ccc1Cl)c1csc(N2CCOCC2)n1 | 2% | ? | 2% | -26% | -1% | 6%
C=CCNC(=S)N/N=C/c1ccc(C(F)(F)F)cc1 | ? | 0.71µM* | 4.6µM* | 2.8µM* | ? | ?
Cc1cc(C(=O)OCC(=O)Nc2cccc(S(=O)(=O)N(C)C)c2)c2ccccc2n1 | ? | 23% | -10% | -20% | -21% | ?
COc1ccccc1CN=C1NS(=O)(=O)C(c2ccc(C)c(C)c2)=C1C | . | . | . | . | . | 7%
Cc1nn(C)c(=O)n1-c1ccccc1 | -7% | -15% | 8% | -24% | 14% | 32%
CN1CCN(C(=O)C2=C[C@@H](c3coc4ccccc4c3=O)C[C@@H](OCc3ccc(CO)cc3)O2)CC1 | -8% | -2% | -4% | -4% | 2% | -14%
COc1ccc(N(CC(=O)N2CCN(Cc3ccccc3)CC2)S(C)(=O)=O)c(OC)c1 | 13µM* | -16% | -7% | 3% | ? | -52%
CCOc1cc(/C=C/C(=O)c2ccc(C)cc2)cc(Br)c1O | . | . | . | . | . | 40µM*
COC[C@@H]1OC[C@@]2(C)C3CC[C@@H](O)[C@@H](CC(=O)NCc4cccs4)[C@]3(C)CC[C@H]2O1 (some centres not stated) | . | . | . | . | . | 14%
CN1CCCn2nc(C(=O)NC34CC5CC(CC(C5)C3)C4)cc2C1 | . | . | . | . | . | -1%
CCc1cccc(C)c1Nc1c(-c2cccc(O)c2)nc2sccn12 | 16µM* | . | . | . | 15µM* | ?
N#C/C(=C\c1ccccc1)C(=O)NNS(=O)(=O)c1cccc([N+](=O)[O-])c1 | 3% | . | 29% | . | ? | ?
O=C(N/N=C/c1ccccc1Cl)c1ccc(F)cc1 | -1% | -51% | ? | -1% | 7% | 15%
COc1cc(CCC(=O)Nc2ccc(C)c(S(=O)(=O)N3CCCCCC3)c2)cc(OC)c1OC | 7.3µM* | . | ? | . | 10µM* | -2%
O=c1c2ccccc2nnn1CSc1nnc(COc2ccc(Cl)cc2)n1Cc1ccco1 | 21µM* | -15% | ? | -17% | 23µM* | -10%
COC(=O)c1ccc2nc(-c3ccccc3)c(Cc3ccccc3C(F)(F)F)n2c1 | -17% | . | . | . | 0% | 0%
CC(C)c1ccc2c(c1)-c1ccccc1S(=O)(=O)N2CC(=O)NCc1cccnc1 | . | . | . | . | . | 9%
COc1ccc(N2CCN(C(c3cccs3)c3nnnn3C3CCCC3)CC2)cc1 (configuration not stated) | 16µM* | 2% | -17% | 0% | 21µM* | -16%
